Compound activity as filed in PubChem BioAssay.
Most compounds without a hit are left out; they make up all but 2.4% or so of the library.
POLH inh = qHTS for Inhibitors of Polymerase Eta | recombinant Pol eta, fluorescent DNA replication assay | Potency, µM (doses to about 114 µM), for the others: at the top dose activity change, negative = inhibition, most hits filed as inhibitors | actives 1.2% (n = 390,000); note: % is set by controls: 0 for no effect and ±100 for the full control effect
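Pol eta at 10 nM preincubated with compounds 15 min at room temperature; reaction started with fluorescent substrate (50 nM final) and read kinetically at 0 and 10 min.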
WRN helicase inh = qHTS for Inhibitors of WRN Helicase; AID 651768, 2012; WRN helicase unwinding, fluorescent forked duplex, kinetic; actives 0.46% (n = 360,000); Potency, µM (top dose mostly 114 µM), for the others: at the highest dose activity change, negative = inhibition, most hits filed as inhibitors; note: % is set by controls: 0 for no effect and ±100 for the full control effect; nearly all actives have a fitted effect of over 55% in size
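Fluorescence dequenching readout, ex 525 nm/em 598 nm, kinetic mode: forked duplex DNA (100 nM final) with adjacent fluorophore and quencher unwound by WRN (20 nM final) with 2 mM ATP. Compound preincubation 15 min, room temperature.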
Pol kappa inh = qHTS for Inhibitors of Polymerase Kappa; purified Pol kappa, fluorescent DNA synthesis assay, 10 min; actives 0.53% (n = 400,000); DNA polymerase kappa (Homo sapiens), Q9UBT6; Potency, µM (titrated, usually from 107 µM), for inactives: at the top dose activity, negative = inhibition, hits mostly inhibitors; note: % is set by controls: 0 for no effect and ±100 for the full control effect
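50 nM final substrate added after 15 min RT preincubation of 10 nM Pol kappa with compound; fluorescence read at 0 and 10 min.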
Pol beta inh = qHTS Assay for Inhibitors of DNA Polymerase Beta; P06746; Pol beta primer extension/strand displacement, fluorescence kinetic; Potency, µM (highest dose often 114 µM), for inactives: at the top dose activity change, negative = inhibition, actives largely listed as inhibitors; actives 1.3% (n = 340,000); AID 485314, 2010; note: % is set by controls: 0 for no effect and ±100 for the full control effect
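Reaction started by 50 nM substrate onto compound-treated Pol beta (10 nM, 15 min preincubation, room temperature); plates read at 0 min and 10 min. Normalized concentration-effect data fitted by four-parameter Hill equation.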
Pol iota inh = qHTS for Inhibitors of Polymerase Iota; DNA polymerase iota (Homo sapiens), Q9UNA4; Pol iota fluorescent replication assay, 10 min; Potency, µM (highest dose often 115 µM), for the others: at the highest dose activity, negative = inhibition, hits mostly inhibitors; actives 1% (n = 390,000)
Target sequence (Q9UNA4 whole entry, looked up): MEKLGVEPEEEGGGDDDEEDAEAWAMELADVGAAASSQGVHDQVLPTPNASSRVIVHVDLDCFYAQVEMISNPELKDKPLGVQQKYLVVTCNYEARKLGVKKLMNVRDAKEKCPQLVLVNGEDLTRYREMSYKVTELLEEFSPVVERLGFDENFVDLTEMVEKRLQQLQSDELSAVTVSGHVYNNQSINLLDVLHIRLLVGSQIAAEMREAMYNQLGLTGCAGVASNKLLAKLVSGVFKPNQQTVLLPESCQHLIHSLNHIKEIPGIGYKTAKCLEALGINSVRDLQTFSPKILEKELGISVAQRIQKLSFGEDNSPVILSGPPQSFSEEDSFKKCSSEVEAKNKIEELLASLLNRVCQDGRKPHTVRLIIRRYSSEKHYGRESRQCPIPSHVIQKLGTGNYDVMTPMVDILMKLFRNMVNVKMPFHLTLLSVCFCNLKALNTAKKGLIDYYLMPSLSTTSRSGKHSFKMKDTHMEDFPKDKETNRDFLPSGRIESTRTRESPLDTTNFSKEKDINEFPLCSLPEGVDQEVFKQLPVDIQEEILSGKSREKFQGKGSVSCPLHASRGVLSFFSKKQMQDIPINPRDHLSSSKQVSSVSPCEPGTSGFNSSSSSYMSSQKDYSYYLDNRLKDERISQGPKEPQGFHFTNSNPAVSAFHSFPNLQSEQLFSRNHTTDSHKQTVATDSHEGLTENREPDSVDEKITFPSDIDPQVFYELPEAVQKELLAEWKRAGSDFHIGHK
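Pol iota at 10 nM preincubated 15 min with compounds at room temperature; reaction started with fluorescent substrate, 50 nM final. Fluorescence read kinetically at 0 and 10 min; buffer-only wells as negative control.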
FEN1 inh-1 = qHTS Assay for the Inhibitors of Human Flap endonuclease 1 (FEN1) | Recombinant FEN1 flap cleavage, fluorescence, 15 min | Potency, µM (top dose mostly 114 µM), for the others: at the highest dose activity change, negative = inhibition, hits mostly inhibitors | actives 0.35% (n = 390,000) | AID 588795, 2011; note: % is set by controls: 0 for no effect and ±100 for the full control effect; nearly all actives have a fitted effect of over 65% in size
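Compounds are tested as a concentration series against 10 nM FEN1; after a 15 min room-temperature preincubation, 50 nM substrate starts cleavage, with plate reads at 0 and 15 min. Normalized responses are fitted by a Hill equation.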
FEN1 inh-2 = qHTS Assay for the Inhibitors of FEN1: Confirmatory Assay for Cherry-picked Compounds; shares compounds with FEN1 inh-1; FEN1 flap cleavage, TAMRA/BHQ2 fluorogenic DNA substrate; Potency, µM, actives largely listed as inhibitors; actives 79% (n = 880); note: nearly all actives have a fitted effect of over 60% in size
An asterisk follows results filed as active; u = inconclusive; x = no result given; [ ] = dose if it differs, or a comment. Calls come from the whole dose curve; as a rule, active = well fitted curve in the direction sought with a large enough effect; inconclusive = small, poorly fitted or top-dose-only effect, or another doubt; inactive = no such curve, though single readings can be large; an effect the other way counts as inactive or inconclusive. Potency is the fitted concentration of half-maximal effect.

SMILES	POLH inh	WRN helicase inh	Pol kappa inh	Pol beta inh	Pol iota inh	FEN1 inh-1	FEN1 inh-2
CC(C)Nc1ccc(Nc2ccnc3cc4ccccc4cc23)cc1	-18%	35µM*	u	14µM*	u	25µM*	24*
O=C1CS/C(=N/N=C/c2ccccc2)N1c1ccc(O)cc1	-11%	-18%	-4%	-4%	110%	-4%	x
O=C1c2cccc(O)c2C(=O)c2c(O)cccc21	x	x	-9%[60.1 µM]	10%	x	x	x
CCOC(=O)c1c(O)c(O)c(C(=O)OCC)n1-c1ccccc1	-1%	5%	-13%	10%	-17%[58.9 µM]	18µM*	9.5*
COc1ccccc1NC(=O)COC(=O)c1ccc([N+](=O)[O-])s1	u	6%[11.6 µM]	-33%	7.1µM*	79µM*	-10%	7.6*
Cc1cc(C)c2c(c1)C(=O)/C(=C/c1ccc(C(=O)O)cc1)CC2	u	-10%	-12%	57%	u	2%	x
CCc1ccc(CNC(=O)c2ccc(-n3c(C)cc4c3CCC(C)C4)cc2)cc1 (stereo not drawn)	-22%	x	-3%	2%	1%	-5%	x
O=C1CSC(=S)N1c1cccnc1	2%	-8%[57.1 µM]	-15%	7%	u	-13%	x
CCC(=O)N/C(N)=N/c1nc(C)c2cc(OC)ccc2n1	-12%	44%	8%	-8%	-3%[58.9 µM]	79µM*	u
COc1ccc2c(c1)-c1nc(N)sc1CC2	-22%	-1%	0%	22%	20%	8%	x
Cc1cccc(NC(=O)CN2C(=O)S/C(=C\c3ccc(-c4cccc(C(=O)O)c4C)o3)C2=O)c1	35µM*	-10%	-17%	7%	u	40µM*	67*
CC1CCCCC1NC(=O)COC(=O)c1ccc([N+](=O)[O-])o1 (stereo not drawn)	89µM*	-9%[11.6 µM]	-19%	x	32µM*	-26%	9.5*
O=C(COC(=O)c1ccc([N+](=O)[O-])s1)c1ccc[nH]1	20µM*	-6%[11.6 µM]	-29%	x	89µM*	-22%	3.4*
O=C(COC(=O)c1ccc([N+](=O)[O-])o1)NC1CCCc2ccccc21 (stereo not drawn)	u	-30%	-21%	x	u	u	24*
O=C(COC(=O)c1ccc([N+](=O)[O-])s1)NNC(=O)c1ccccc1	u	10%	-19%	x	u	-8%	x
COc1cc(/C=C(\C#N)C(=O)N2CCc3ccccc32)ccc1O	-3%	-7%	-12%	0%	-2%	-16%	x
Cc1cccc(NC(=O)COC(=O)c2ccc([N+](=O)[O-])o2)c1C	-1%	-1%	-25%	-3%	11%	u	21*
Nc1nc(C23CC4CC(CC(C4)C2)C3)[nH]c(=O)n1	6%	-4%[11.6 µM]	-13%	2%	18%	u	34*
O=c1c2cccnc2n(Cc2ccc(Cl)cc2)c(=O)n1Cc1ccc(F)cc1	-22%	x	-9%	0%	35%	-1%	x
c1ccc2c(c1)Cc1cc3ccccc3nc1-2	-10%	-1%[11.6 µM]	-13%	-9%	u	u	30*
CC(C)(C)n1ncc2c(=O)n(Cc3ccc(F)cc3F)cnc21	x	x	-1%	x	-20%	-19%	x
CN(C)CCNc1ncnc2ccc(-c3ccc4c(c3)OCO4)cc12	x	x	x	x	x	x	30*
NNC(=O)c1oc2nc(-c3ccco3)cc(-c3ccco3)c2c1N	u	u	u	u	u	50µM*	38*
Cc1ccc(/C=c2/sc3n(c2=O)CCCN=3)o1	-13%	2%	-14%	u	-7%	0%	x
COc1ccccc1NC(=O)C1=C(C)Nc2c(C(=O)Nc3ccc(C)cc3)cnn2C1c1cccc(OC)c1OC (stereo not drawn)	-8%	x	-2%	31%	1%	-10%	x
SMILES	POLH inh	WRN helicase inh	Pol kappa inh	Pol beta inh	Pol iota inh	FEN1 inh-1	FEN1 inh-2
CNC(=S)N/N=C/c1c(Cl)cccc1Cl	-3%	5%	8%	95%	9%	1%	x
CN(CC(=O)NCc1ccccc1)CC(=O)Nc1ccc(Cl)c(C(F)(F)F)c1	u	4%	1%	x	48%	-5%	x
O=C(COC(=O)c1ccc([N+](=O)[O-])o1)NCCc1ccccc1	79µM*	0%[11.6 µM]	-24%	x	45µM*	u	9.5*
CN(C)CCCNc1cc(-c2ccccc2)nc2cc(-c3cccc(F)c3)nn12	-15%	-1%[11.6 µM]	-20%	8%	-27%	u	48*
CCOc1ccc(NC(=O)CC2C(=O)N(c3cccc(C)c3)C(=O)N2Cc2cccs2)cc1 (stereo not drawn)	-20%	x	-7%	0%	7%	6%	x
Cc1sc2c(c1C)c(=O)n(-c1cccc(C(F)(F)F)c1)c(=O)n2Cc1ccc(F)cc1	x	x	-6%	11%	-4%	19%	x
NC(=O)N=Nc1c2[nH]c3ccccc3nc-2c2ccccc12	u	-11%[11.6 µM]	-10%	-51%	u	10µM*	3.4*
O=C1NC(=O)c2c1c(-c1ccccc1)cc1[nH]c3ccc(O)cc3c21	x	x	12%[60.1 µM]	x	x	x	x
CN(C)CCN(C)Cc1c2ccccc2c(CN(C)CCN(C)C)c2ccccc12	-12%	u	-11%	-31%	66%	50µM*	u
CCn1c2ccccc2c2cnc(N=CN(C)C)c(C#N)c21	-25%	-17%[57.1 µM]	-14%	5%	11%	u	x
CC(NC(=O)COC(=O)c1ccc([N+](=O)[O-])o1)c1ccccc1 (stereo not drawn)	89µM*	13%	-25%	x	u	u	15*
COc1ccc(-c2noc(CN(C(=O)C(C)Oc3ccc(C)cc3)C(C)C)n2)cc1 (stereo not drawn)	x	x	4%	3%	7%	-11%	x
NCCCNc1ncnc2ccc(-c3ccc4c(c3)OCO4)cc12	x	x	x	x	x	x	38*
CCOC(=O)c1c(C)[nH]c(C)c1C(=O)COC(=O)c1ccc([N+](=O)[O-])s1	22µM*	-4%[11.6 µM]	79µM*	x	10µM*	u	27*
COc1ccc(S(=O)(=O)N2CCN(C(=O)c3ccc([N+](=O)[O-])o3)CC2)cc1	u	-5%[11.6 µM]	-18%	u	u	0%	76*
COCCn1c(=O)c(-c2ccc(F)cc2)nc2cnc(N3CCOCC3)nc21	x	x	1%[60.1 µM]	x	x	x	x
CCc1ccccc1NC(=O)Cc1c(C(=O)O)[nH]c2ccc(Cl)cc12	5%	x	3%	4%	-17%	1%	x
